Assay outcomes (PubChem BioAssay)
BAZ2B block – BAZ2B (human) inhibition; Q9UIF8; AlphaScreen BAZ2B-H3K14Ac peptide displacement; Potency, µM (series often up to 114 µM), usual class: inhibitors; actives 4.4% (n = 360,000); note: nearly all actives have a fitted effect of over 60% in size
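BAZ2B (50 nM) with biotin-H3(5-23)K14Ac peptide (50 nM) in PBS pH 7.4, 0.01% Tween-20, preformed 30 min, then compound 30 min at room temperature; top concentration 110uM. AlphaScreen streptavidin donor/nickel chelate acceptor beads (10 ug/mL final), 20 min dark, signal read.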
JMJD2A Tudor inh – inhibitors of human JMJD2A Tudor domain. O75164. AlphaScreen JMJD2A-Tudor / H3K4me3 peptide binding. Potency, µM (doses to about 114 µM), hits mostly inhibitors. actives 4.4% (n = 390,000). AID 504339; note: nearly all actives have a fitted effect of over 50% in size
G9a block – inhibitors of human histone lysine methyltransferase G9a. G9a H3K9 monomethylation, AlphaScreen, 2 h. Potency, µM (top dose mostly 102 µM), usual class: inhibitors. actives 8.8% (n = 350,000). Q96KQ7; note: nearly all actives have a fitted effect of over 75% in size
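G9a (20 nM) preincubated 15 min RT with compounds, then 500 nM biotinylated H3K9 peptide and 20 uM SAM added; 2 h RT reaction. Monomethyl-H3K9 product detected by AlphaScreen with anti-H3K9me1 antibody, streptavidin donor and anti-rabbit IgG acceptor beads.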
CtBP-E1A blk – inhibitors of CtBP/E1A interaction; AlphaScreen GST-E1A/His-CtBP binding, 1536-well; active compounds read low; activity change, % (concentration not given with the values); actives 0.49% (n = 340,000); in the data active = activity change below about -65%; inconclusive = mostly about -30% to -63%
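AlphaScreen with 125 nM GST-E1A and 125 nM His-CtBP (5X stocks) in Tris pH 8.0, 300 mM NaCl, BSA, Tween 20, TCEP. Compounds preincubated 2 h at 37 deg C, then glutathione donor/nickel acceptor beads added for 1 h at 37 deg C in dark.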
HP1b chromo inh – HP1-beta chromodomain-methylated histone interaction inhibition. actives 0.56% (n = 390,000). AID 540317. AlphaScreen HP1-beta / biotin-H3K9me3 peptide binding. Potency, µM (top dose mostly 114 µM), hits mostly inhibitors. P83916; note: nearly all actives have a fitted effect of over 70% in size
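HP1-beta protein (50 nM final) preincubated 30 min at room temperature with biotinylated H3(1-18)K9me3 peptide (50 nM) in PBS pH 7.4, 0.01% Tween-20, then compound added for 30 min. AlphaScreen streptavidin donor/nickel chelate acceptor beads (10 ug/mL final), 30 min dark, luminescence read.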
Six1-Eya2 inh – Six1/Eya2 interaction inhibition; Q15475+O00167; AlphaScreen GST-Six1/His-Eya2 binding, biochemical; active compounds read low; activity change, % (concentration not given with the values); actives 0.56% (n = 360,000); in the data active = activity change below about -65%; inconclusive = mostly about -30% to -63%
Target sequence (O00167 whole entry, looked up): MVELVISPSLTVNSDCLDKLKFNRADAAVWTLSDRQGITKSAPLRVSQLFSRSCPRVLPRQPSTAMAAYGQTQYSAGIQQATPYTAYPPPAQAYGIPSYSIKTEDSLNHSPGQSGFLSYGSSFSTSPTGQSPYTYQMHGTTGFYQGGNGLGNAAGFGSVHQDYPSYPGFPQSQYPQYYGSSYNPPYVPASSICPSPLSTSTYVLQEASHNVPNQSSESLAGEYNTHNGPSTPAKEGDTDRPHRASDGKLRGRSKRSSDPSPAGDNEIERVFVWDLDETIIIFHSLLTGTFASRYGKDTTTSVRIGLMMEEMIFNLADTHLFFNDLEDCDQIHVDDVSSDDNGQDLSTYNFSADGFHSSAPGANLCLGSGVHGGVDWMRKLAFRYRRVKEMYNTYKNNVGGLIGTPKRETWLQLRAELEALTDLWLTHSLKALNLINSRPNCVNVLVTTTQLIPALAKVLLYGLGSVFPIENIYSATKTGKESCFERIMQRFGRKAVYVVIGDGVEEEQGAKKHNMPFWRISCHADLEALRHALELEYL
Target sequence (Q15475 whole entry, looked up): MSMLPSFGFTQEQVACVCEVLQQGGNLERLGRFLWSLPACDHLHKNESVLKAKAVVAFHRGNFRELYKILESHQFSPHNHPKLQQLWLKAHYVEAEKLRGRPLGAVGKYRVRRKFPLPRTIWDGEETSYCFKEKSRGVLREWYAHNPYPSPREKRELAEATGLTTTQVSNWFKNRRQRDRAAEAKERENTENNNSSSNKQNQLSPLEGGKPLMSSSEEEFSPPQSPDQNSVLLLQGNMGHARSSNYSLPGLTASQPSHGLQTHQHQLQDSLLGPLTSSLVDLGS
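Compounds are tested against tagged Six1 and Eya2 proteins bridged by glutathione donor and nickel acceptor beads; after a one-hour incubation at 37 °C without light, AlphaScreen emission is recorded.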
A number is an active result; [ ] = another dose, or the depositor's remark. Rows were chosen to be rich in hits. Some 10% of all compounds tested hit in one or more screens of this group. Unless noted, calls come from the whole dose curve; as a rule, active = well fitted inhibition curve with a large enough effect; inconclusive = small, poorly fitted or top-dose-only effect; inactive = no such curve, though single readings can be large or run the other way.

How did Cc1ccc(NC(=O)Cn2c(O)c(N=NC(N)=S)c3ccccc32)cc1 do in these assays?
BAZ2B block: inactive; JMJD2A Tudor inh: inactive; G9a block: inactive; CtBP-E1A blk: inactive; HP1b chromo inh: inactive; Six1-Eya2 inh: inactive

What do the screens show for `Cc1cc(C)c(NC(=O)CN2C(=O)NC3(CCCc4ccccc43)C2=O)c(Cl)c1` (stereo not drawn)?
BAZ2B block: inactive; JMJD2A Tudor inh: inactive; G9a block: inconclusive; CtBP-E1A blk: inactive; HP1b chromo inh: inactive; Six1-Eya2 inh: inactive

Results for COc1ccc(OC)c2sc(N(CCCN(C)C)C(=O)c3ccc(S(=O)(=O)N4CCc5ccccc5C4)cc3)nc12 ?
BAZ2B block: inactive; G9a block: 8.9µM

How did COc1ccc(CNCc2cn(-c3cccc(F)c3)nc2-c2ccc(C)o2)cc1 do in these assays?
BAZ2B block: inconclusive; JMJD2A Tudor inh: inconclusive; G9a block: 45µM; CtBP-E1A blk: inactive; HP1b chromo inh: inactive; Six1-Eya2 inh: inactive

What do the screens show for `O=C(Nc1ccccc1Cl)C(Cl)C(=O)c1ccccc1` (stereo not drawn)?
BAZ2B block: inconclusive; JMJD2A Tudor inh: inactive; G9a block: 40µM; CtBP-E1A blk: inactive; HP1b chromo inh: inactive; Six1-Eya2 inh: inactive

How did Cc1ccc(C(=O)N/C(=C\c2ccc(Br)cc2)c2nc(=S)[nH][nH]2)cc1 do in these assays?
BAZ2B block: inconclusive; JMJD2A Tudor inh: 45µM; G9a block: inactive; CtBP-E1A blk: inactive; HP1b chromo inh: inactive; Six1-Eya2 inh: inactive

What do the screens show for `CCCCNC(=S)NNc1c(Cl)cc(Cl)cc1Cl`?
JMJD2A Tudor inh: 40µM; G9a block: 25µM; CtBP-E1A blk: inactive; HP1b chromo inh: inactive; Six1-Eya2 inh: inactive

What do the screens show for `O=C(c1cccs1)N1CCCC(c2nc3c(nnn3Cc3cccc(Cl)c3)c(=O)[nH]2)C1` (stereo not drawn)?
BAZ2B block: inactive; JMJD2A Tudor inh: inactive; G9a block: inactive; CtBP-E1A blk: inactive; HP1b chromo inh: inactive; Six1-Eya2 inh: inactive

How did COc1cc([N+](=O)[O-])ccc1-c1ccc(C(=O)Nc2ccc(NC(C)=O)cc2)o1 do in these assays?
BAZ2B block: inactive; JMJD2A Tudor inh: inactive; G9a block: 8.9µM; CtBP-E1A blk: inactive; HP1b chromo inh: inactive; Six1-Eya2 inh: inactive

How did Cc1c(P(=S)(c2ccccc2)c2ccccc2)c2ccccc2n1Cc1ccccc1 do in these assays?
JMJD2A Tudor inh: inactive

What do the screens show for `Cc1nn(Cc2ccccc2)c2c1C(c1ccncc1)C(C#N)=C(N)O2` (stereo not drawn)?
BAZ2B block: inactive; JMJD2A Tudor inh: inactive; G9a block: inconclusive; CtBP-E1A blk: inactive; HP1b chromo inh: inactive; Six1-Eya2 inh: inactive

What do the screens show for `C(=NN1CCCCCC1)c1cccc2ccccc12`?
JMJD2A Tudor inh: 50.1µM; CtBP-E1A blk: inactive; HP1b chromo inh: inconclusive; Six1-Eya2 inh: inactive

What do the screens show for `Cc1ccc(C)c(CN2CCN(c3ncccn3)CC2)c1`?
BAZ2B block: inconclusive; JMJD2A Tudor inh: 20µM; CtBP-E1A blk: inactive; HP1b chromo inh: inconclusive; Six1-Eya2 inh: inactive

What do the screens show for `CC(=O)n1c2ccccc2c2ccccc21`?
BAZ2B block: inactive; JMJD2A Tudor inh: inactive; G9a block: inactive; CtBP-E1A blk: inactive; HP1b chromo inh: inactive; Six1-Eya2 inh: inactive

Results for O=C(CSc1nc2ccccc2nc1Cc1ccccc1)N1CCc2ccccc21 ?
BAZ2B block: inactive; JMJD2A Tudor inh: inactive; G9a block: inactive; HP1b chromo inh: inactive

Results for Cc1ccc(NC(=O)CN(C)C2CCCCC2)cc1Cl ?
BAZ2B block: inconclusive; JMJD2A Tudor inh: 10µM; CtBP-E1A blk: inactive; HP1b chromo inh: inconclusive; Six1-Eya2 inh: inactive

What do the screens show for `O=C(NCc1ccc(F)cc1)C(=O)NCC(c1ccco1)S(=O)(=O)c1cccs1` (stereo not drawn)?
BAZ2B block: inactive; JMJD2A Tudor inh: inactive; G9a block: inactive; HP1b chromo inh: inactive

What do the screens show for `O=C(CC1C(=O)NCCN1Cc1cccc(F)c1)NCCCOc1cccnc1` (stereo not drawn)?
BAZ2B block: inactive; JMJD2A Tudor inh: inconclusive; G9a block: inconclusive; CtBP-E1A blk: inactive; HP1b chromo inh: inactive; Six1-Eya2 inh: inactive

How did C[C@@H]1NC(=O)[C@H](CCCN=C(N)N)NC(=O)c2cc([N+](=O)[O-])cc(I)c2OCC[C@@H](C(N)=O)NC1=O do in these assays?
BAZ2B block: inconclusive; G9a block: 31.6µM

What do the screens show for `CC(C)[C@H](N)C(=O)N[C@H]1CCC2C3CC=C4C[C@@H](O)CC[C@]4(C)C3CC[C@@]21C` (stereo partly drawn)?
CtBP-E1A blk: inactive; Six1-Eya2 inh: inactive

Results for CCN1C(=O)/C(=C2/C(=O)N3c4c(cc(OC(C)=O)cc42)C(C)=CC3(C)C)SC1=S ?
BAZ2B block: 2µM; JMJD2A Tudor inh: inconclusive; G9a block: 2.82µM; CtBP-E1A blk: inactive; HP1b chromo inh: inconclusive; Six1-Eya2 inh: inactive

How did N=C1/C(=C\c2ccc(OC(=O)c3ccc(F)cc3)cc2)C(=O)N=C2SC(N3CCOCC3)=NN12 do in these assays?
BAZ2B block: 45µM; JMJD2A Tudor inh: inactive; G9a block: inactive; HP1b chromo inh: inactive; Six1-Eya2 inh: inconclusive

Results for CC(=O)c1c(C)[nH]c(C(=O)N(C)C(c2ccccc2)c2ccccc2)c1C ?
BAZ2B block: inactive; JMJD2A Tudor inh: inactive[11.4 µM]; G9a block: inactive; HP1b chromo inh: inactive; Six1-Eya2 inh: inactive

What do the screens show for `CN1CCN(C(=O)OC2CC3CC2[C@H]2CCCCN2C3=O)CC1` (stereo partly drawn)?
CtBP-E1A blk: inactive; Six1-Eya2 inh: inactive

What do the screens show for `COc1cccc(N(C(=O)c2snc(C(N)=O)c2N)C(C(=O)NCC2CCCO2)c2cccs2)c1` (stereo not drawn)?
BAZ2B block: inactive; JMJD2A Tudor inh: inactive; G9a block: 35.5µM; CtBP-E1A blk: inactive; HP1b chromo inh: inactive; Six1-Eya2 inh: inactive

How did S=c1nc[nH]c2c1ncn2-c1ccc(Cl)cc1 do in these assays?
JMJD2A Tudor inh: 50µM; CtBP-E1A blk: inactive; HP1b chromo inh: inconclusive; Six1-Eya2 inh: inactive

How did COc1cc(CN(C)CCc2ccccn2)cc(OC)c1OC do in these assays?
BAZ2B block: 20µM; JMJD2A Tudor inh: 7.9µM; G9a block: inconclusive; CtBP-E1A blk: inactive; HP1b chromo inh: inconclusive; Six1-Eya2 inh: inactive

Results for COc1ccc2c(c1)OC(=O)CC2c1ccc2c(c1)OCO2 (stereo not drawn) ?
G9a block: inactive

How did CNCCOc1ccc(Cl)c(Cl)c1 do in these assays?
BAZ2B block: inactive; JMJD2A Tudor inh: 3.2µM; G9a block: 40µM; CtBP-E1A blk: inactive; HP1b chromo inh: inconclusive; Six1-Eya2 inh: inactive

Results for C[C@@H]1CN([C@H](C)CO)C(=O)c2cc(Br)cnc2O[C@H]1CN(C)C(=O)Cc1ccccc1 ?
CtBP-E1A blk: inactive; Six1-Eya2 inh: inactive
